Screens: PubChem, Center for Chemical Genomics, University of Michigan
This excerpt belongs to a sample that is enriched for hits.
Dicer inh = blocks human Dicer maturation of pre-miR-21 | cat-ELCCA pre-miR-21 Dicer processing, chemiluminescence; active compounds read high | z-score at 25 µM | 6% of 47,000 active | AID 1347074; in the data active = z-score above about 3, passing the limit was not always enough;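 note: plate controls were vehicle for no effect and no enzyme for full effect; higher signal means more uncleaved substrate so more Dicer inhibition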
An asterisk follows results filed as active.

SMILES	Dicer inh
Cc1c(CNC(=O)c2cnn3c(C(F)(F)F)cc(-c4ccc(Br)cc4)nc23)cnn1C	2.04
O=C(NC(c1ccccc1)c1ccc2cccnc2c1O)c1ccccc1 (configuration not stated)	5.95*
CSC1=NC=C(C#N)C2=NC(C)(c3ccc(Br)cc3)NN12 (configuration not stated)	0.81
Cc1sc2nc(C)n(/N=C/c3ccc4c(c3)OCO4)c(=O)c2c1C	6.39*
Cc1cc(-c2nn(C)c(=O)c3ccccc23)cc(C)c1OS(=O)(=O)c1ccccc1OC(F)(F)F	-1.52
C/C(=N\NS(=O)(=O)c1ccccc1)c1cc(-c2ccccc2)no1	-0.73
O=C(Nc1ccc(Br)cc1)c1cnn2c1NC(c1cccs1)CC2C(F)(F)F (configuration not stated)	3.21*
CCCCC(=O)N(c1ccc2oc(=O)sc2c1)S(=O)(=O)c1ccc(C(=O)O)cc1	-1.11
O=C(O)c1ccc(N2C(=O)C3CC=CCC3C2=O)cc1Cl (configuration not stated)	1.49
Cc1cc(C)n(CC(O)Cn2c(C)c(C)c3ccccc32)n1 (configuration not stated)	0.55
CO[C@@H]1O[C@H](COC(C)=O)[C@@H](OC(C)=O)[C@H](OC(C)=O)[C@H]1OC(C)=O	-0.45
Cc1c(S(=O)(=O)c2ccc(Cl)cc2)csc1S(=O)(=O)N/N=C/c1c(Cl)cccc1Cl	-3
Cc1cccc(CN2CCN(Cc3c[nH]c4ccccc34)CC2)c1	1.72
CCN(CC)c1ccc(NS(=O)(=O)c2ccccc2)cc1	4.78*
COc1ccc(-c2c(C)nn3c(C)cc(C)nc23)cc1OC	4.85*
Cc1n[nH]c(=O)c2noc(/C=C/c3ccc(Cl)c(Cl)c3)c12	-1.03
Cc1ccc(-c2cnc3c(-c4ccc(Cl)cc4)cnn3c2N)cc1	2.28
Cc1csc(NC(=O)Nc2ccc(F)cc2)c1-c1nc2ccccc2s1	0.86
O=C(O)C1(c2ccccc2)CCCC1	2.43
CCOc1cc(C2c3c(oc4ccccc4c3=O)C(=O)N2c2nc(C)c(C)s2)ccc1O (configuration not stated)	-0.68
FC(F)(F)c1cccc(NN=C2C3CC4CC(C3)CC2C4)n1	1.57
CCCCc1c(C)nc(SCc2c(F)cccc2Cl)[nH]c1=O	-0.13
COc1cccc(CN2CCN(Cc3cc(Br)ccc3O)CC2)c1OC	3.76*
C=CCNC(=S)NNC(=O)CNC(=O)OC(C)(C)C	-1.19
CCOc1ccc(C2Nc3ccc(C)cc3-c3cc(C)nn32)cc1 (configuration not stated)	1.47
SMILES	Dicer inh
O=C(O)C1C2C=CC(O2)C1C(=O)NCc1cccc(Cl)c1 (configuration not stated)	4.43*
Cc1cccc(-n2ncc3ccccc3c2=O)c1	4.25*
O=S(=O)(Nc1ccccc1)c1ccc(-c2ccc(S(=O)(=O)Nc3ccccc3)cc2)cc1	-0.35
COc1cc2ccccc2cc1C(=O)Nc1sc2c(c1C(N)=O)CCCC2	0.6
CCOC(=O)c1c(C)n(-c2ccc(N(C)C)cc2)c2ccc(OC)cc12	-4.85
O=[N+]([O-])c1ccc(Sc2cc(Cl)ccc2Cl)nc1	4.72*
C=CC(=O)N1CN(C(=O)C=C)CN(C(=O)C=C)C1	-0.7
COc1cccc(NC(=O)Nc2nnc(COc3ccc(F)cc3)s2)c1	4.42*
NC(=O)Cn1nc2sc3ccccc3n2c(=O)c1=O	-1.26
CCc1ccccc1N=C(N)N=C(N)N	5.46*
CC1CCCN(S(=O)(=O)c2cccc(-c3cn4ccccc4n3)c2)C1 (configuration not stated)	-0.62
CCN(CC)C(=O)C1Sc2nnc(-c3ccccc3)n2NC1c1ccc(Cl)cc1 (configuration not stated)	2.2
CCOC(=O)c1c(C)nn(-c2ccc(N)cc2)c1C	0.86
COC(=O)c1sc2c(c1N(C(C)=O)C(C)=O)CSc1ccc(Cl)cc1-2	-0.9
CC(C)c1nnc(NC(=O)CCCC(=O)O)s1	-1.03
CCc1sc(C(C)(C)C)cc1NC(=O)C(Cl)Cl	-0.26
COc1ccc(Br)cc1C1Nc2ccc(C)cc2-c2cc(C)nn21 (configuration not stated)	3.45*
COc1cc(Cl)cc(OC)c1NC(=S)N1CCN2C(=O)c3ccccc3C21c1ccccc1 (configuration not stated)	2.53
O=[N+]([O-])c1ccc(/C=C/C2Oc3ccccc3C3CC(c4cccs4)=NN23)o1 (configuration not stated)	6.54*
O=c1oc2c(Cl)cc(NS(=O)(=O)c3ccc(F)cc3)cc2s1	9.74*
COc1ccc(-c2cnc(NCc3cc(Br)ccc3F)n2C)cc1	-1.21
Cc1ccc(S(=O)(=O)C(CC(=O)c2ccco2)c2ccc(Cl)cc2)cc1 (configuration not stated)	2.31
CCOC(=O)c1cc(C)ccc1NC(=O)c1ccc(Cl)cc1	-0.46
CC1=CCC2C(=O)N(c3ccc(N4CCOCC4)cc3)C(=O)C2C1 (configuration not stated)	0.06
CCOC(=O)C(=CNc1nc2ccc(C)cc2s1)C(=O)OCC	-0.07
SMILES	Dicer inh
CCCCCCC(=O)c1ccc(Br)cc1	0.11
CCOC(=O)C1=C(C(=O)OCC)SC(=C2C(=S)C(C)(C)Nc3ccc(C)cc32)S1	1.74
CCn1c2ccccc2c2cc(CN3CCN(S(=O)(=O)c4ccccc4)CC3)ccc21	0.78
Cc1sc2ccccc2c(=O)c1Cc1ccc(Cl)c(Cl)c1	0.38
COc1ccc2nc(C)cc(N3CCOCC3)c2c1	-0.9
O=C(NCCc1ccccn1)c1nc2ccccc2c(=O)[nH]1	0
CCOc1ccc(C2c3c(oc4ccccc4c3=O)C(=O)N2c2nc(C)c(C)s2)cc1 (configuration not stated)	0.15
CC(C)OC(=O)Nc1ccc(Cl)cc1	-0.57
Cc1cc(=O)n(-c2ccc(Cl)c(Cl)c2)[nH]1	-2.9
Cc1cccc(Nc2ccc(-n3ccnc3)nn2)c1	-1.96
O=S(=O)(NCCCCNS(=O)(=O)c1cccc2cccnc12)c1cccc2cccnc12	5.54*
S=C(Nc1ccc2[nH]ccc2c1)Nc1ccccc1N1CCOCC1	4.61*
CCOc1nc2ccccc2nc1OCC	0.29
O=C1C(=Cc2cccc([N+](=O)[O-])c2)N=C2SCCCN12	-1.92
O=c1cc(CSc2nc3ccccc3s2)[nH]c2[nH]n(-c3ccccc3)c(=O)c12	0.06
CCOC(=O)C(NC(=O)c1ccccc1Cl)(Nc1cc(C)ccn1)C(F)(F)F (configuration not stated)	-0.24
C=CCN1C(=O)C(O)(CC(=O)c2c(C)cc(C)cc2C)c2ccccc21 (configuration not stated)	0.2
CC(C(=O)NNC(=O)C1CC1)n1nnc(-c2cc(C(F)(F)F)cc(C(F)(F)F)c2)n1 (configuration not stated)	-5.93
C=CC(C)Sc1nc(C)c(Cc2ccc(F)cc2)c(=O)[nH]1 (configuration not stated)	-0.66
COc1cc(/C=N/NC(=S)Nc2ccccc2OC)ccc1O	5.12*
CCCS(=O)(=O)N1CCN(Cc2cc(Br)ccc2O)CC1	2.6
Cc1nn(-c2ccccc2)nc1C(=O)c1c(C(C)(C)C)[nH]n(-c2ccccc2)c1=O	-5.92
Cc1ccc(S(=O)(=O)Nc2ccc3oc4ncccc4c(=O)c3c2)cc1	17.9
COc1ccc(COC(=O)C2=C(C)NC3=C(C(=O)CC(C)(C)C3)C2c2ccc3c(c2)OCO3)cc1 (configuration not stated)	-0.07
Cc1ccc2c(C)nc(NC3=NCN(Cc4ccccc4)CN3)nc2c1	-0.01
CC1(C)CC(=O)C=C(SCCS(=O)(=O)c2ccc(Cl)cc2)S1	1.12
O=C1OC(c2ccccc2)(c2ccccc2)c2ccccc21	-0.69
